Experimental data as given in ChEMBL document CHEMBL4513216, “Probing the Open Global Health Chemical Diversity Library for Multistage-Active Starting Points for Next-Generation Antimalarials” (ACS Infect Dis, 2020).
Among all 68,000 compounds or so, about 2,700 (4%) showed an effect of 50% or more. The sample as a whole holds a higher share of strong results than the screen did.

test system: Plasmodium berghei; assay: Screen against P. berghei liver stage (PbLuc), transformed with Luciferase, at 2uM; type: functional, HepG2; conditions: tested at 2 uM

| SMILES | INHIBITION [%] |
| --- | --- |
| COC(=O)C1CCCN1CC(=O)NCc1ccc(OCC(N)=O)cc1 (configuration not stated) | -6.33 |
| CC(C)Nc1ncnc2c1CCN(C(=O)Cc1ccccn1)CC2 | 14.23 |
| Cc1cc(C2CCCN(C(=O)COc3cc(C)on3)C2)n[nH]1 (configuration not stated) | 60.64 |
| COCC(NC(=O)c1ccc[nH]1)c1cccc(C(F)(F)F)c1 (configuration not stated) | 11.28 |
| CC(C)CSCCN1CCCN(S(C)(=O)=O)CC1 | -14.71 |
| CNS(=O)(=O)Cc1ccc(CNC(=O)c2cccc(C)n2)cc1 | 65.77 |
| CCc1cnc(CNC(=O)NCCc2ccc(O)cc2)s1 | 47.59 |
| CN1CC(=O)N(c2cccc(F)c2)CC12CCN(CCO)C2 (configuration not stated) | -15.88 |
| Cc1noc(C)c1-c1cncc(C2CCCN2Cc2c[nH]cn2)n1 (configuration not stated) | 28.23 |
| Cc1nc(N2CCN(C(=O)c3ccsc3)CC2)c2cnn(C)c2n1 | 42.11 |
| COCC(=O)NC(Cc1cc(N(C)C)nc(C2CC2)n1)c1ccccc1 (configuration not stated) | 7.93 |
| CCn1cc(CN2C[C@@H]3CC[C@H]2CN(C(=O)c2ccncc2)C3)cn1 | -23.16 |
| CN(Cc1cccnc1)C[C@H]1OC[C@@H]2CCN(C(=O)C3CC3)C[C@@H]21 | 8.62 |
| COCc1cncc2c1CCN(Cc1ccccn1)C2 | 0.3 |
| COc1ccc(CNCc2cn(C)nc2C)cc1 | 51.32 |
| COc1cc2cc(C(=O)NCC(=O)O)n(C)c2c(OC)c1OC | 16.47 |
| CCC(C)CNCC1(S(C)(=O)=O)CCOCC1 (configuration not stated) | 10.03 |
| O=C1CCCN1CCCNCc1cc(O)c2cccc(Cl)c2n1 | -15.85 |
| COCC1CC2(CCN(C(=O)c3oc4ccccc4c3C)CC2)CO1 (configuration not stated) | 5.15 |
| Cc1cc(CNc2ccc3nc(C)sc3c2)no1 | -32.33 |
| CCCS(=O)(=O)N1C[C@@H](c2nc(C)no2)C[C@H]2OCC[C@H]21 | -27.12 |
| O=C(c1cncc(NCC2COc3ccccc3C2)n1)N1CCCCC1 (configuration not stated) | 31.05 |
| CC(C)N(C)Cc1nnc2n1CCN(Cc1ccncc1)CC2 | -2.32 |
| Nc1nc(NCCc2[nH]nc3c2CCCC3)cc(N2CCOCC2)n1 | 67.28 |
| CCc1nc(CNC(C)Cn2cccn2)cs1 (configuration not stated) | 55.7 |
| Cc1cccc(Nc2ccc(C3CCCCN3)cn2)n1 (configuration not stated) | 30.53 |

| SMILES | INHIBITION [%] |
| --- | --- |
| Cc1ocnc1C(=O)N1CC[C@@H](O)[C@@H](O)[C@H](N2CCC(F)(F)CC2)C1 | 7.4 |
| N#Cc1ccccc1N1CCCN(C(=O)NCc2cc[nH]n2)CC1 | -13.24 |
| O=C(c1ccccc1)N1CCOC2(CCN(Cc3cccs3)CC2)C1 | 20.51 |
| Cc1cc(C(=O)N2C[C@H](C(C)C)[C@@H](N(C)C)C2)cs1 | 68.66 |
| O=C(NCC1CC1)C1CN(C(=O)c2ccncc2)CC12CCOCC2 (configuration not stated) | -12.21 |
| C=C(C)COc1cccc(C(=O)N(C)C(C)c2ccncn2)c1 (configuration not stated) | 18.88 |
| COCCN1CC(Nc2nc(C(C)C)nc3c2cnn3C)CC1=O (configuration not stated) | 57.34 |
| CNC(=O)C1(c2cnccn2)CCCN1C(=O)Cc1ccsc1 (configuration not stated) | 36.82 |
| Cc1cc(CN2CCC(CNC(=O)c3ccc(C#N)cc3)C2)[nH]n1 (configuration not stated) | 39.57 |
| COc1ccnc(N2CCN(Cc3ncc(C(C)(C)C)o3)CC2)n1 | 2.67 |
| c1ccc2cc(OCCN3CCn4c(nnc4C4CC4)C3)ccc2c1 | 18.31 |
| CCOc1ncccc1C(=O)NC1CC(=O)N(CC(F)(F)F)C1 (configuration not stated) | -27.19 |
| CC[C@@H]1N(Cc2ccncc2)CCC[C@]12CCC(=O)N2CCOC | 28.86 |
| COc1cccc(CN2CCCC(c3cc(C(N)=O)[nH]n3)C2)c1 (configuration not stated) | 54.99 |
| CN1CCC2(CCCN(C(=O)c3cncn3C)C2)CC1 | 13.26 |
| CC(=O)N(C)c1nc(CN2CCN(c3nccs3)CC2)cs1 | -20.95 |
| Cc1noc(C)c1CN(C)CC(c1cccs1)N1CCOCC1 (configuration not stated) | 43.7 |
| CCC(NC(=O)c1cccc(N2CCCC2=O)c1)c1ccc(OC)cc1 (configuration not stated) | 30.34 |
| CC(C)N1CCC(CC(=O)N(C)C(C)c2cncs2)CC1 (configuration not stated) | 17.73 |
| CN(C)S(=O)(=O)c1ccc(-c2nc(C#N)c(NC(C)(C)C)o2)o1 | 1.3 |
| Cc1ccccc1C(=O)NC1CCN(c2cnn(C)c2)C1=O (configuration not stated) | 52.08 |
| O=C(Cc1cccs1)N1CCOCC1c1ccccc1 (configuration not stated) | -26.81 |
| CC(C)NC(=O)C1CCc2nnc(CNC(=O)c3cccnc3)n21 (configuration not stated) | 37.62 |
| Cc1nc(CN2C[C@@H]3CCCO[C@@H]3[C@H](N(C)C(C)C)C2)cs1 | -20.01 |
| O=C(N[C@@H]1CCC[C@@H](N2CCOCC2)[C@@H]1O)c1cc2ccccc2[nH]1 | 8.26 |
| COc1ccccc1CNC(Cc1cccs1)c1nc(C)c(C)s1 (configuration not stated) | 46.15 |
